# Screening results deposited in PubChem by National Center for Advancing Translational Sciences (NCATS).
# ERG-DNA inh – ERG Ets/DNA interaction inhibition; fluorescence polarization, His-ERG Ets domain / labelled DNA; Potency, µM (highest dose often 76.9 µM), for inactives: at the highest dose FP activity, negative = inhibition, most hits filed as inhibitors; P11308; 370,000 compounds, 0.028% hits; active means well fitted inhibition curve with a large enough effect in the polarisation, with a control signal flat; inconclusive means small, poorly fitted or top-dose-only effect, or effect the other way, or a change in a side signal; inactive means no such curve, though single readings can be large or run the other way; the % refers to the polarisation;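 further: polarization taken with two DNA probes labelled with fluorescein and Texas red; potency means the concentration at half of the fitted maximal effect; % of control where 0% means no effect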
#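 His-tagged ERG Ets domain (1 uM in the protein solution; 300mM KCl, 50mM Tris-HCl, 1mM EDTA, 1mM DTT, pH 7.5) received compound, then a probe mix of 5 nM fluorescein-DNA and 100nM Texas-615-DNA. Fluorescence polarization was read for both dyes.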
# D3 antag – blocks the human D3 dopamine receptor. 360,000 compounds, 2.5% hits. max response, negative = inhibition, %. D3R cells, DiscoveRx beta-arrestin luminescence, antagonist mode; hits give low values. P35462; in the data active means max response below about -50%; inconclusive means no clear call, values can overlap the other calls; further: on the % scale 0 is the no-effect control and ±100 the full control effect
#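 Cells plated overnight at 1500 cells/well, then exposed to library compounds with dopamine controls for 90 minutes at 37 degrees C. DiscoveRx reagent added for 30–60 minutes at room temperature; luminescence read, quantitative HTS format.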
# D1 antagonist – human D1 dopamine receptor antagonism | 360,000 compounds, 3.2% hits | HEK293 TREx D1 cells, calcium flux, dopamine EC80; hits give low values | P21728 | activity change, negative = inhibition, % at 10 µM; in the data active means activity change below about -30%; further: on the % scale 0 is the no-effect control and ±100 the full control effect
# Target sequence (P21728 whole entry, looked up): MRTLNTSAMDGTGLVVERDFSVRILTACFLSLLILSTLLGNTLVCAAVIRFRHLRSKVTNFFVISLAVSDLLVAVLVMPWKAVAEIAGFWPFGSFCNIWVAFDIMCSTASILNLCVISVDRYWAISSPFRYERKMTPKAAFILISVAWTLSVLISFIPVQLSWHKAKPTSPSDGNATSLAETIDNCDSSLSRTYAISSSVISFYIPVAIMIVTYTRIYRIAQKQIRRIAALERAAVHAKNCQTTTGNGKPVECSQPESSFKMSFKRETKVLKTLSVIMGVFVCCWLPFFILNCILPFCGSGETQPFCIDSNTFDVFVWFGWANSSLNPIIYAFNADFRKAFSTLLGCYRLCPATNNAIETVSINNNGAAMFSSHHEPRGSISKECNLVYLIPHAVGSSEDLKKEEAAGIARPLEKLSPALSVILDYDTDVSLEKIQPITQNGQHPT
#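 Kinetic fluorescence of a calcium dye serves as the read-out. D1-expressing Hek293 Trex cells, induced overnight at 30 C, are exposed to compound for 180 s before an EC80 dopamine addition, then read 180 s further.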
# DRD3 agonist – agonists of human D3 dopamine receptor; max activation, %; D3R DiscoveRx beta-arrestin cells, luminescence, 90 min; P35462; 410,000 compounds, 0.58% hits; AID 652048; in the data active means max activation above about 30%; further: 0% is about no effect
#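 Agonist mode: compounds and dopamine controls were applied to plated cells for 90 min at 37 degrees C after an overnight attachment at 1500 cells/well. Luminescent read-out followed 30 - 60 minutes at room temperature with DiscoveRx detection reagent.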
# D1 agonist – activates the human D1 dopamine receptor; P21728; HEK293 T-REx D1 cells, calcium flux, agonist mode; activation, % at 2 µM; 360,000 compounds, 1% hits; AID 504660; in the data active means activation above about 30%; further: 0% is about no effect
#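 Inducible HEK293 T-REx D1 cells, force-coupled to calcium signalling, were plated at 4000 cells/well with tetracycline and held overnight at 30 C. After no-wash calcium dye loading, compound-evoked calcium rise over 180 s flagged agonists.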
# D1 potentiator – human D1 dopamine receptor positive modulation; HEK293 TREx D1 cells, calcium flux, dopamine EC20 potentiation; potentiation, % at 10 µM; 360,000 compounds, 0.036% hits; AID 504651; in the data active means potentiation above about 30%; further: 0% is about no effect
# The depositor's hits bear a star; ? = inconclusive; nt = no result given. This is a sample that favours compounds with a hit; in the whole collection about 6.1% have one here.
SMILES,ERG-DNA inh,D3 antag,D1 antagonist,DRD3 agonist,D1 agonist,D1 potentiator
CCN(Cc1ccccc1)Cc1c(O)ccc2oc(C)c(C(=O)Nc3ccc(C)cc3C)c12,-2%,nt,25,13,0,-1
CC(C)=C1C2CCC1C(C(=O)NCCc1ccccc1)C2C(=O)O (stereo not drawn),12%,-8,4,10,6,-2
Cc1ccc(CN(C(=O)COc2c(C)cccc2C)C2CCS(=O)(=O)C2)o1 (stereo not drawn),-2%,nt,-43*,-10,-2,2
COc1ccc(C(=O)NNC(=O)c2ccccc2[N+](=O)[O-])cc1,6%,5,-5,2,0,-8
Cc1ccc(Cn2c(C(C)Nc3nc(-c4ccc(Cl)cc4)cs3)nc3cc(C(=O)NCCCO)ccc32)cc1 (stereo not drawn),10%,14,nt,-1,nt,nt
Cc1ccc(-c2c(C(=O)N/N=C/c3ccsc3)nnn2-c2nonc2N)cc1,9%,-8,111,1,148*,10
CCN(CC)CCSc1nnc2c3ccccc3n(Cc3ccccc3)c2n1,1%,-93*,-4,-23,4,-1
COc1cc(NC(=O)Cc2cccs2)c(C(=O)O)cc1OC,-2%,-18,-32*,11,2,-3
CCOC(=O)c1cnc2ccc(Cl)cc2c1Nc1ccc(N2CCOCC2)cc1,-11%,nt,7,19,-3,0
Cn1ccc2c(OCC(=O)Nc3ccc([N+](=O)[O-])cc3)cccc2c1=O,-1%,nt,-37*,-5,3,0
COC(=O)c1cn(-c2ccccc2)nc1-c1ccc(OC)c(OC)c1,6%,32,7,12,2,-5
COc1ccc(-c2ccoc2)cc1[C@H]1[C@H]2C=CC[C@@H](C)[C@@H]2C(=O)N1Cc1ccccc1,-4%,-56*,22,-45,6,0
CCc1ccc(S(=O)(=O)Nc2ccc(Br)cn2)cc1,17%,0,-30*,-21,-4,-5
O=C(CNC1CCCCCC1)Nc1ccccc1N1CCCCC1,-7%,-64*,33,-2,-1,6
Cc1ccc(C(=O)CC2(O)C(=O)N(Cc3ccccc3)c3ccccc32)c(C)c1 (stereo not drawn),-7%,nt,-15,3,58*,12
Cc1ccc(S(=O)(=O)N(C)CC(=O)N2CCN(Cc3ccc4c(c3)OCO4)CC2)cc1,-8%,-10,-18,-22,3,-6
CSCCC(NS(=O)(=O)c1ccc2c(c1)oc(=O)n2C)C(=O)N1CCN(c2ccc(C(C)=O)cc2)CC1 (stereo not drawn),-11%,nt,19,-14,-1,-3
Cc1sc2nc(C(C)C)oc(=O)c2c1C,2%,1,8,0,-3,18
O=S(=O)(/N=C(\c1ccc(Cl)cc1)N1CCOCC1)c1ccccc1,-1%,13,3,11,1,-1
O=C(N/N=C\c1ccc(-c2ccccc2[N+](=O)[O-])o1)C1COc2ccccc2O1 (stereo not drawn),0%,4,-36*,3,1,-6
CCOc1ccc(CCNC(=O)COC(=O)c2ccc(S(C)(=O)=O)cc2)cc1OCC,-4%,20,3,-8,1,-7
CC1CCN(C(=O)COC(=O)CCCN2C(=O)c3cccc4cccc(c34)C2=O)CC1,1%,3,6,4,-2,-2
COc1ccc(CN(CC(=O)NCc2ccc(F)cc2)C(=O)c2csnn2)cc1,9%,1,-14,8,9,-1
COc1cccc(-c2nn(C)c3sc(C(=O)N4CCN(c5cccc(C)c5)C(C)C4)cc23)c1 (stereo not drawn),2%,nt,10,48*,2,0
CC1CN(S(=O)(=O)c2cccc(C(=O)OCc3cc(=O)oc4cc(O)ccc34)c2)CC(C)O1 (stereo not drawn),-3%,-56*,-8,-10,1,-7
SMILES,ERG-DNA inh,D3 antag,D1 antagonist,DRD3 agonist,D1 agonist,D1 potentiator
Cc1ccc(OCc2nc(C#N)c(NCCc3ccccc3)o2)cc1,7%,nt,5,3,0,-4
O=C(c1ccco1)N1CCN(CC(O)COc2ccc3oc4ccccc4c3c2)CC1 (stereo not drawn),nt,15,-35*,41*,23,-9
CNC(=O)c1ccc2snnc2c1,1%,0,2,4,4,nt
CN(C)S(=O)(=O)c1ccc(C(=O)Nc2ccc(S(=O)(=O)NC3=NCCCCC3)cc2)cc1,6%,-11,-6,-5,7,3
N#Cc1c(-c2ccccc2)cc(C2CC2)nc1SCC(=O)c1cccs1,8%,9,-2,2,32*,1
CCOC(=O)C1=C(O)/C(=C\c2cc(C)n(-c3ccc(F)cc3)c2C)N=C1C,3%,-24,-32*,-8,6,-2
Cc1[nH]nc2nc3c(c(OC(=O)c4ccccc4)c12)c(=O)n(C)c(=O)n3C,nt,nt,-39*,nt,-1,nt
COc1cc(C#Cc2c(C=O)n(C)c3ccccc23)cc(OC)c1,5%,81,nt,50*,5,0
CCOc1ccc(NC(=O)N2CCN(c3nnc(C)c4c(C)n(-c5ccccc5)nc34)CC2)cc1,0%,nt,-9,-1,4,-4
O=C(CCCN1CCC(c2ccccc2)C1)c1ccc2c(c1)OCCO2 (stereo not drawn),nt,-82*,-19,-33,7,-7
O=C(Nc1ccccc1)c1cc(S(=O)(=O)NCc2ccncc2)ccc1Cl,9%,0,-32*,11,4,-5
CNS(=O)(=O)c1cccc(C(=O)NCC(c2ccco2)N(C)C)c1 (stereo not drawn),0%,6,-35*,-3,0,1
CN(C)CCN(C(=O)c1ccc(S(=O)(=O)N2CCc3ccccc32)cc1)c1nc2ccc(F)cc2s1,17%,-13,-36*,-16,2,-11
O=c1[nH]c(C2CCCN(S(=O)(=O)c3ccccc3Cl)C2)nc2c1nnn2Cc1ccc2c(c1)OCCO2 (stereo not drawn),1%,-15,-12,-15,2,1
CCCCC(CC)CNC(=O)C1CCC(CNS(=O)(=O)c2cccc3nsnc23)CC1 (stereo not drawn),-3%,nt,-9,3,9,-1
Cc1ccccc1NC(=O)CN1CCC(n2nnc3ccccc32)CC1,-8%,?,2,0,1,-1
O=C(O)CC1C(=O)NCCN1Cc1ccc(F)c(F)c1 (stereo not drawn),-18%,14,4,3,1,-2
Cc1cccc(OCCCC(=O)Nc2ccc(N(C)C)cc2)c1,2%,5,-2,-1,6,-3
COc1ccccc1CNc1ccc(-c2nc(-c3cccnc3)no2)cc1[N+](=O)[O-],5%,nt,4,7,3,0
Cc1ccc(S(=O)(=O)Nc2nncs2)cc1,nt,-60*,-17,-1,4,-3
CCOC(=O)C1(CCOc2ccccc2)CCN(Cc2ccc3c(c2)OCCO3)CC1,4%,-56*,-43*,0,3,-2
c1ccc(OCc2nn3c(Cn4cnc5ccccc54)nnc3s2)cc1,2%,20,-7,15,11,-8
Cc1ccc(SCC(=O)N2CC(C)OC(C)C2)cc1 (stereo not drawn),-1%,2,6,0,0,3
